{"source": "PubChem BioAssay (EPA / NIEHS)", "note": "Inconclusive results are not listed. Calls of active or inactive are those of the source. The calls were made as follows: active = hit-call score of the fitted dose curve at least 0.9, where 1 is the maximum; inconclusive = response in the unintended direction; inactive = score below 0.9.", "data": [{"assay": "ACEA_ER_AUC_viability: ACEA Biosciences xCELLigence Real-Time Cell Analysis on Estrogen Receptor Agonism for Viability (AID 2283782);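 also: hit means loss of impedance signal meaning reduced cell growth or viability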", "method_in_brief": "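Viability endpoint: reduced impedance area under the curve relative to DMSO, recorded by real-time electrode sensing over ~80 h of continuous exposure. Duplicate plates of T47D in hormone-depleted medium; eight concentrations, 1:4 dilutions, 100 uM maximum.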", "values": [{"smiles": "CC(=[OH+])/C=C(/C)[O-].CC(=[OH+])/C=C(/C)[O-].CC(=[OH+])/C=C(/C)[O-].[Fe]", "outcome": "inactive"}, {"smiles": "CC(=O)OC(c1ccccc1)C(Cl)(Cl)Cl", "note": "(stereo unspecified)", "outcome": "inactive"}, {"smiles": "CC(C)c1ccc(CO)cc1", "outcome": "inactive"}, {"smiles": "CC(C)OC(=O)Nc1ccccc1", "outcome": "inactive"}, {"smiles": "N#CCc1ccc(Cl)cc1", "outcome": "inactive"}, {"smiles": "C[C@@H](Oc1ccc(Cl)cc1Cl)C(=O)O", "outcome": "inactive"}, {"smiles": "COc1ccccc1OC", "outcome": "inactive"}, {"smiles": "OCC(O)CCl", "note": "(stereo unspecified)", "outcome": "inactive"}, {"smiles": "ClCCBr", "outcome": "inactive"}, {"smiles": "CC(C)(c1ccccc1)c1ccc(O)c(C(C)(C)c2ccccc2)c1", "AC50": "8.68 µM (active)"}, {"smiles": "O=C(O)CCC(F)(C(F)(F)F)C(F)(F)F", "outcome": "inactive"}, {"smiles": "Nc1cccc(Cl)c1", "outcome": "inactive"}, {"smiles": "CC(=[OH+])/C=C(/C)[O-].CC(=[OH+])/C=C(/C)[O-].CC(=[OH+])/C=C(/C)[O-].[Al]", "AC50": "72.6 µM (active)"}, {"smiles": "CC(C)C1CCC(Cc2ccc(Cl)cc2)C1(O)Cn1cncn1", "note": "(stereo unspecified)", "AC50": "19.9 µM (active)"}, {"smiles": "CCCCCCCCC(=O)NCc1ccc(O)c(OC)c1", "AC50": "50 µM (active)"}, {"smiles": "C[C@H]1O[C@@H](O[C@H]2[C@@H](O)C[C@H](O[C@H]3[C@@H](O)C[C@H](O[C@H]4CC[C@@]5(C)[C@H](CC[C@@H]6[C@@H]5CC[C@]5(C)[C@@H](C7=CC(=O)OC7)CC[C@]65O)C4)O[C@@H]3C)O[C@@H]2C)C[C@H](O)[C@@H]1O", "AC50": "0.159 µM (active)"}, {"smiles": "COP(=S)(OC)Oc1ccc(S(=O)(=O)N(C)C)cc1", "outcome": "inactive"}, {"smiles": "CN(CCCC(=O)c1cccnc1)N=O", "outcome": "inactive"}, {"smiles": "Oc1cccc2cccnc12", "outcome": "inactive"}, {"smiles": "C=CCc1ccc(OC)cc1", "outcome": "inactive"}, {"smiles": "ClC1=C(Cl)[C@]2(Cl)[C@@H]3[C@@H](Cl)[C@@H](Cl)C[C@@H]3[C@@]1(Cl)C2(Cl)Cl", "outcome": "inactive"}, {"smiles": "CCCCCCCCc1ccc(O)cc1", "AC50": "24.4 µM (active)"}, {"smiles": "Cl/C=C\\C[N+]12CN3CN(CN(C3)C1)C2", "AC50": "50 µM (active)"}, {"smiles": "CCc1ccccc1C", "outcome": "inactive"}, {"smiles": "Cc1cc(Cl)ccc1O[C@H](C)C(=O)O", "outcome": "inactive"}, {"smiles": "O=C/C=C/c1ccccc1", "outcome": "inactive"}, {"smiles": "Nc1ccc(-c2ccc(N)c(Cl)c2)cc1Cl", "outcome": "inactive"}, {"smiles": "CCOP(=S)(OCC)SCCS(=O)(=O)CC", "AC50": "57.6 µM (active)"}, {"smiles": "ClCc1cccnc1", "AC50": "50 µM (active)"}, {"smiles": "COC(=O)c1sccc1S(=O)(=O)NC(=O)Nc1nc(C)nc(OC)n1", "outcome": "inactive"}, {"smiles": "CCC(C)(C)c1ccc(O)c(C(C)(C)CC)c1", "AC50": "14.9 µM (active)"}]}]}
